# Mdm2-MdmX inh = inhibitors of human Mdm2-MdmX association, primary screen, cell-based, luminescence, split luciferase, SaOS-2, uHTS; Protein Mdm4 (Homo sapiens) + E3 ubiquitin-protein ligase Mdm2 (Homo sapiens), …; SaOS-2 split-luciferase Mdm2/MdmX complementation; inhibition, % at 8 µM; 330,000 compounds, 3% hits; AID 485346, 2010;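 active means inhibition of at least 50% at 8 µM in the primary screen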
# CSC inhib = cancer stem cell viability inhibitors, primary screen, luminescence; cancer stem cell-like cells viability; inhibition, % at 7.5 µM; 300,000 compounds, 1.1% hits; in the data active means inhibition above about 75%; inconclusive means no clear call, values can overlap the other calls; tested in HMLE shEcad cells
# Beta cell apopt = inhibitors of cytokine-induced beta cell apoptosis, primary screen, luminescence. INS-1E cytokine-induced death, ATP luminescence, 48 h; percent of positive-control rescue, neutral wells zero. protection from apoptosis, % (test concentration not listed). 300,000 compounds, 0.8% hits;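 active means Every replicate reaches about 75%, or at least half do and their mean reaches it too, limit read from the data; inconclusive means At least half of replicates reach the limit but their mean does not; inactive means Under half of replicates reach the limit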;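 further: 0% = cytokine-treated negative control wells and 100% = positive control rescue; higher means more ATP so stronger rescue from cytokine killing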
# PP5 inh = PP5 phosphatase inhibitors, primary screen, biochemical, fluorescence; purified PP5c, OMFP substrate fluorescence; inhibition, % at 6.7 µM; 320,000 compounds, 0.18% hits; AID 1987, 2009;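 active means inhibition above the campaign's mean inhibition across all tested compounds plus 3 SD, cut at about 9.5% in these data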;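 further: 0% = DMSO only and 100% = 100 µM cantharidin control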
# Target sequence (P53041 whole entry, looked up): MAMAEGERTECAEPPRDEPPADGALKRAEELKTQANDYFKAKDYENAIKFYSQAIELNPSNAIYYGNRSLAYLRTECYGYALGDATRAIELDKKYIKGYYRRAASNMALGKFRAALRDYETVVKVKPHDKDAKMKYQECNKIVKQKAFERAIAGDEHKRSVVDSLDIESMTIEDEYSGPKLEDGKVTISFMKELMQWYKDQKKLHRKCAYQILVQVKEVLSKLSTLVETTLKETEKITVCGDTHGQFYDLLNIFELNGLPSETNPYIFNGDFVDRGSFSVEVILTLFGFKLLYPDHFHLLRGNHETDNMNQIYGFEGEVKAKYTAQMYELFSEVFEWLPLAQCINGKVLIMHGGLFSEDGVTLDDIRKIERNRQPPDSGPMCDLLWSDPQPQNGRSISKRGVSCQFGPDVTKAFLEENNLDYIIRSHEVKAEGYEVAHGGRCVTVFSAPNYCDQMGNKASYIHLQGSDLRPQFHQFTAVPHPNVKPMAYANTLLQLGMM
# PP1 counter = PP1-alpha phosphatase inhibitors, primary screen, counter-screen for PP5 inhibitor project, biochemical, fluorescence, OMFP substrate, single point. Serine/threonine-protein phosphatase PP1-alpha catalytic subunit (Homo sapiens), P62136. 320,000 compounds, 0.9% hits. AID 2235, 2010. purified PP1alpha. inhibition, % at 6.7 µM;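 active means inhibition above the mean inhibition of all tested compounds plus 3 SD, computed separately for each screening campaign, cut at about 15% in these data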
# Calb FLC = C. albicans growth inhibition with fluconazole, primary screen, CaCi-2 strain, Alamar Blue fluorescence; C. albicans CaCi-2 (fluconazole-resistant clinical isolate) + fluconazole, 48 h; growth inhibition, % (test concentration not listed); 300,000 compounds, 0.57% hits; AID 1979, 2009;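 active means growth inhibition above about 58% in most replicates, limit read from the data, passing the limit was not always enough; inconclusive means exactly half the replicates above a set limit; inactive means most replicates below a set limit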;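 further: all wells also contain fluconazole at 8 µg/ml as a sub-toxic cotreatment; 0% = median of DMSO wells and 100% = median of geldanamycin control wells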
# Numbers without * were called inactive; u = inconclusive; x = not tested or not shown. Only some compounds are listed: those with a hit (about 4.9% of all), similar ones and a draw of the others.
SMILES,Mdm2-MdmX inh,CSC inhib,Beta cell apopt,PP5 inh,PP1 counter,Calb FLC
COc1ccc(/C=N/OCC(=O)Nc2nc3ccccc3s2)cc1,5.1,x,-1.3,3.1,3.6,107.8*
Cc1ccc(NNC(=O)C(O)(c2cccc(C(F)(F)F)c2)c2cccc(C(F)(F)F)c2)cc1,4.3,98.9*,3.0,6.2,4.3,69.3
Clc1ccc(Sc2oc(/C=N/n3cnnc3)cc2Br)cc1,2.0,-12.1,-11.7,1.6,12.2,19.6
Nc1ccc(C(=O)O)cc1,-6.1,-13.5,2.6,1.8,-4.9,-10.3
CC(=O)NC1=NN(C(C)=O)C(c2ccccn2)S1 (configuration not stated),20.4,-13.7,6.1,-2.5,-7.1,13.4
Cc1ccccc1COc1ccc(/C(O)=C2/C(=O)C(=O)N(CCCn3ccnc3)C2c2ccco2)cc1 (configuration not stated),7.4,-6.0,2.9,2.6,17.5*,-23.1
Cc1cccc(-n2c(SCc3cc(=O)n4ccsc4n3)nc3ccccc32)c1,-20.6,x,2.3,2.6,10.5,113.7*
O=C(NCc1ccc(F)cc1)C(c1ccccc1)N(CC1CCCO1)C(=O)Cn1nnc2ccccc21 (configuration not stated),-96.5,x,-8.5,1.5,-2.6,91.6*
COCCN(Cc1cc2cc(C)cc(C)c2nc1Cl)C(=O)Nc1ccccc1,44.6,63.8,15.7,3.1,-0.4,4.0
Cc1ccc2oc(-c3ccc(NC(=O)c4cccnc4)cc3)nc2c1,-144.7,x,85.6*,6.5,3.1,u
Cc1ccc(CN2C(=O)c3ccccc3NC2c2cc(Br)ccc2O)cc1 (configuration not stated),10.9,110.0*,3.2,3.5,2.0,0.5
CC(=O)Nc1ccc(-c2csc(NC(=O)Cc3cccc(F)c3)n2)cc1,17.6,90.4*,9.8,3.8,3.0,-3.6
Cc1ccc(Sc2cc(C)nc(-c3ccccn3)n2)cc1,-4.2,-2.7,86.7*,-1.1,9.5,32.2
COc1cccc(O)c1CN1CCC(C(=O)Nc2ccc(Oc3cccnc3)cc2)CC1,11.8,6.5,1.9,-2.6,1.6,-14.7
O=C(NNC(=S)NC(=O)c1ccc(Br)cc1)c1ccc([N+](=O)[O-])cc1,30.9,8.0,1.8,1.9,11.9,87.4*
COc1ccc(CN(C)c2ccc(S(=O)(=O)N3CCN(C)CC3)cc2[N+](=O)[O-])cc1OC,8.7,x,102.1*,0.8,-5.5,x
CNC(=S)N/N=C/c1ccc(-c2ccc(Cl)c([N+](=O)[O-])c2)o1,2.7,-1.5,3.1,2.7,4.4,84.7*
COc1ccc(F)cc1S(=O)(=O)NC1CCCC1,-1.0,-15.1,-7.6,2.6,-3.2,-23.7
O=C(Nc1nnc(-c2cccs2)o1)c1cccc(F)c1,24.9,23.6,-0.7,2.4,1.3,87.5*
O=[N+]([O-])c1ccc(CSc2nnc(Cc3ccccc3)o2)cc1,4.7,1.4,-3.9,1.2,-1.4,5.7
Cc1ccc(C(=O)N/N=C/c2ccc(-c3cccc(Cl)c3)o2)cn1,20.1,38.6,-1.6,-0.3,-0.8,12.2
COc1ccc(NC(=O)CCc2nnc3ccc(N4CCC5(CC4)OCCO5)nn23)cc1,25.2,1.5,0.8,0.5,0.5,-23.1
O=C(/C=C/c1ccccc1)NNc1ccc(Cl)cc1,-1.0,96.2*,3.3,0.2,4.1,97.3*
O=C(NNc1ccc(Cl)cc1)c1c(F)cccc1Cl,-11.6,18.5,-6.0,1.8,-9.5,82.6*
CCC1CCCCN1S(=O)(=O)c1ccc(C(=O)Nc2nnc(C3=COCCO3)o2)cc1 (configuration not stated),25.0,20.6,-2.1,1.8,16.7*,-5.2
SMILES,Mdm2-MdmX inh,CSC inhib,Beta cell apopt,PP5 inh,PP1 counter,Calb FLC
COc1ccc(C(=O)c2sc3nc(-c4ccccc4)ccc3c2N)cc1,-10.7,40.8,-1.6,0.8,-2.1,x
COc1ccc(NC(=O)CSc2nc3nc(-c4cccs4)cc(C(F)(F)F)c3c(=O)[nH]2)c(OC)c1,1.2,13.8,-3.4,0.9,-0.6,0.7
COc1cc2sc(-c3ccccc3OC)c(-c3ccc(O)cc3)c2cc1OC,27.1,80.2*,-10.1,x,x,x
Cc1ccc(O)c(C(=O)CC(=O)c2ccccc2Cl)c1,4.9,5.7,18.8,0.2,2.5,108.1*
COc1ccc(/C=N\NC(=O)c2ccc(=O)[nH]n2)cc1O,16.9,x,x,-1.4,-3.9,-10.1
Cc1ccc(-c2cc3ncc(C#N)c(N)n3n2)cc1,-30.7,-6.4,-1.9,1.2,-4.0,-8.7
COc1ccc(CNC(=O)CN2c3ccccc3S(=O)(=O)c3ccccc32)cc1,-3.4,-10.2,0.9,2.4,2.6,22.1
O=C(c1ccc(Cl)cc1)c1c[nH]c(C(=O)NNc2ccccc2)c1,25.2,95.2*,2.5,0.6,4.2,u
CC(=O)N1CCc2c(sc(NC(=O)C3CC3)c2-c2nc3ccccc3s2)C1,20.1,20.6,22.4,2.1,8.1,1.2
CCCC(O)(CCC)C(=O)NNc1ccc(C)cc1,-3.5,23.0,6.8,-2.5,-3.4,110.6*
CCn1c2ccccc2c2cc(N)ccc21,34.6,11.6,18.5,-2.0,8.0,-3.4
O=C(CSc1nccc(=O)[nH]1)NCc1ccc2c(c1)OCO2,4.0,-9.0,-9.0,1.5,15.5*,-6.9
COc1ccc(Nc2nnc(-c3ccccc3)c3ccccc23)cc1C(=O)N1CCCCC1,25.1,96.9*,-1.3,4.7,0.4,21.0
CCn1c(SCC(=O)Nc2c(C#N)cnn2-c2ccccc2)nnc1-c1cccs1,15.7,-3.2,1.2,0.7,-1.7,-5.0
Cc1ccc(C)c(CN2C(=O)c3ccccc3S(=O)(=O)c3ccc(C(=O)N4CCN(C)CC4)cc32)c1,15.3,-9.7,3.8,0.9,1.3,-12.2
O=C(O)/C(=C\c1ccccc1)c1ccc2ccccc2c1,-13.0,5.9,-4.0,-0.8,0.8,-1.7
Cc1occc1C(=O)N/N=C/c1ccc2c(c1)OCO2,-71.3,48.9,76.1*,-2.7,-0.6,-23.1
COc1ccc2sc(-c3ccccc3OC)c(-c3ccc(O)cc3)c2c1,22.2,108.5*,-0.6,4.0,0.9,x
CCCc1ccc(O)c(N=Cc2cc(Br)cc(OCC)c2O)c1,39.3,91.0*,-7.0,3.4,-0.1,-23.4
COc1cccc(/C=C/c2nc3c(cnn3-c3ccccc3)c(=O)[nH]2)c1,40.6,18.1,2.8,0.3,-7.8,-4.3
NS(=O)(=O)c1ccc(CNC(=O)Cc2ccccc2[N+](=O)[O-])cc1,14.2,0.9,-1.2,0.3,-4.2,15.6

# From PubChem BioAssay
